Compounds without any hit were thinned out: in the full panel of roughly 79,000, 15% have a hit. The source made the active and inactive calls. Cut-off read from the data, not from the text of the source: active = growth inhibition above about 70%; inactive = the rest.
Assays:
[1] = NCI Yeast Anticancer Drug Screen. Data for the rad50 strain (AID 155);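 note: 0% = growth of vehicle-only cultures of the same strain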; details: S. cerevisiae rad50 strain growth inhibition; at 50.0 µM; hits give high values
Method in brief: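 DNA repair mutant yeast, compound exposure, growth read-out; inhibition is taken relative to vehicle.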

[2] = NCI Yeast Anticancer Drug Screen. Data for the mec2-1 strain (AID 157); details: S. cerevisiae mec2-1 strain, at 50.0 µM, hits give high values
Method in brief: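 Growth inhibition is read against vehicle-treated controls after compound exposure of the mec2-1 yeast strain, which is defective in DNA damage repair or cell cycle control.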

[3] = NCI Yeast Anticancer Drug Screen. Data for the sgs1 mgt1 strain (AID 161);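 note: 0% = growth of cultures given vehicle only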; details: S. cerevisiae sgs1 mgt1 strain, at 50.0 µM, hits give high values
Method in brief: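 Compounds are added to genetically altered yeast, and growth is compared with cultures given vehicle alone to give percent inhibition.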

[4] = NCI Yeast Anticancer Drug Screen. Data for the cln2 rad14 strain (AID 165);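 note: 0% = growth equal to vehicle treated cultures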; details: S. cerevisiae cln2 rad14 strain, at 50.0 µM, hits give high values
Method in brief: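 Growth inhibition, relative to vehicle-treated controls, is the read-out. The test organism is a yeast strain with defined genetic alterations, cln2 rad14.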

[5] = NCI Yeast Anticancer Drug Screen. Data for the bub3 strain (AID 167); details: S. cerevisiae bub3 mutant strain, at 50.0 µM, hits give high values
Method in brief: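 In this screen, a yeast mutant lacking normal mitotic checkpoint function is challenged with compound. Relative growth versus vehicle gives the inhibition value.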

[6] = NCI Yeast Anticancer Drug Screen. Data for the mlh1 rad18 strain (AID 175); details: S. cerevisiae mlh1 rad18 strain growth inhibition; at 50.0 µM; hits give high values
Method in brief: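 Cells of a genetically altered yeast strain, deficient in DNA damage repair, were treated with compound. Their growth was then compared with that of vehicle-treated cultures to give inhibition.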

Measured: growth inhibition

CCCC(=O)c1cc(-c2cc(C(=O)CCC)nc(N)n2)nc(N)n1
inactive: [1] 3.65% | [2] -3.4% | [3] 3.1% | [4] -15.9% | [5] -7.1% | [6] -0.4%

COc1cc([N+](=O)[O-])ccc1NC(=O)Nc1nccs1
inactive: [1] 5.75% | [2] 29.9% | [3] 11.9% | [4] -9.25% | [5] 22.4% | [6] -37.3%

C[n+]1ccc(NN)cc1
inactive: [1] -3.5% | [2] -15.8% | [3] 20.3% | [4] 12.6% | [5] 17.6% | [6] 4.4%

C=CCOC(=O)C(C)OC(=O)/C(Cl)=C/C(=O)O (configuration not stated)
inactive: [1] -2.45% | [2] 7.25% | [3] 16.4% | [4] -29.4% | [5] 10.5% | [6] 6.15%

CC(=O)Nc1cc(Cl)ccc1C
inactive: [1] 39.7% | [2] 29.9% | [3] 26.3% | [4] 16.1% | [5] 5.95% | [6] 24.1%

CCOc1ccc(N2C(=O)C(=O)C(C#N)(c3nc4ccccc4o3)C(=O)C2=O)cc1
inactive: [1] 9.25% | [2] 33.7% | [3] 5.95% | [4] 6% | [5] -0.7% | [6] 15.2%

CCOCCCN
inactive: [1] 37.5% | [2] 16.7% | [3] 6.85% | [4] 3.4% | [5] 16.9% | [6] 5.25%

CN1CCc2ccccc2/C(=C(/O)c2ccccc2)C1=O
inactive: [1] 28.8% | [2] 7.15% | [3] 12.3% | [4] 24.9% | [5] 13.3% | [6] 10.1%

CCC[CH2][Sn]([CH2]CCC)([O]C(=O)c1ccc(OC)c(OC)c1OC)[O][Sn]([CH2]CCC)([CH2]CCC)[O]C(=O)c1ccc(OC)c(OC)c1OC
active: [1] 85.7% | [2] 85% | [3] 86.3% | [4] 85.2% | [5] 87.2% | [6] 86.3%

COc1cccc(C=NC23CC4CC(CC(C4)C2)C3)c1
inactive: [1] -22.2% | [2] -3.15% | [3] 3.65% | [4] -0.9% | [5] 6.85% | [6] -6.8%

N#CC(NNC(=O)c1ccccc1O)c1cccc(O)c1 (configuration not stated)
inactive: [1] 10.8% | [2] -0.25% | [3] 10.6% | [4] -6.7% | [5] 25.7% | [6] -25%

O=c1cc(-c2ccccc2)[nH]c2nccn12
inactive: [1] -55% | [2] -27.1% | [3] -53.1% | [4] -57.5% | [5] 5.85% | [6] -58.7%

CCCC1CCCCC1O (configuration not stated)
inactive: [1] -9.55% | [2] -38.8% | [3] -24.4% | [4] 7.15% | [5] -24.2% | [6] -6.95%

COc1ccc(C2=Nn3c(nc4sc(C)c(C)c4c3=O)SC2)cc1
inactive: [1] 2.45% | [2] -8.15% | [3] -3.7% | [4] 19.1% | [5] 2.95% | [6] -14.3%

COc1ccc(C)cc1NC(=O)c1c(Br)c(Br)c(Br)c(Br)c1C(=O)O
inactive: [1] 4.25% | [2] -11.1% | [3] 10.4% | [4] 12.8% | [5] 6.8% | [6] 10.8%

O=C(O)C(=Cc1ccc(-c2ccc([N+](=O)[O-])cc2)o1)C(=O)O
inactive: [1] 6.95% | [2] 0.7% | [3] -12.8% | [4] 29.9% | [5] 15.8% | [6] 12.4%

CCCC(=O)OCc1ccccc1
inactive: [1] 14.4% | [2] 11.9% | [3] -6.9% | [4] -15.8% | [5] -5.15% | [6] -7.85%

O=C1C=C(c2ccccc2)C(=O)C(c2ccccc2)=C1c1ccccc1
active: [1] 73.2% | [2] 88.2% | [3] 88.8% | [4] 80% | [5] 78.2% | [6] 89.6%

C/C(=N/O)c1sc(-c2nc(C)c(/C(C)=N\O)s2)nc1C
inactive: [1] -1.7% | [2] -19.3% | [3] 4.7% | [4] 4.85% | [5] -6.6% | [6] 3.05%

C[C@H](C(=O)C12CC3CC(CC(C3)C1)C2)[C@H](O)c1ccccc1
inactive: [1] 5.85% | [2] 4.7% | [3] -10.8% | [4] 17% | [5] -11.5% | [6] -18.2%

O=C(Cc1cccc(CC(=O)c2ccccc2)n1)c1ccccc1
inactive: [1] 9.25% | [2] -4.75% | [3] 18.5% | [4] -52.2% | [5] -43% | [6] 10.4%

C[N+]1(CC(O)c2ccccc2)CCCC1 (configuration not stated)
inactive: [1] 3.55% | [2] 13.3% | [3] -0.25% | [4] 32.6% | [5] 6.3% | [6] -10.8%

COc1ccc(N=Cc2ccc(C=Nc3ccc(OC)cc3OC)cc2)c(OC)c1
inactive: [1] 10.6% | [2] -21.6% | [3] 5.15% | [4] 7.7% | [5] -5.45% | [6] -1.9%

O=C(O)C(CO)Nc1ccccc1 (configuration not stated)
inactive: [1] 18.9% | [2] 10.4% | [3] 22.1% | [4] 12.9% | [5] -0.65% | [6] 21.7%

CC(=O)OCCC(=O)Nc1cc([N+](=O)[O-])ccc1OCc1ccccc1
inactive: [1] 7.05% | [2] 1.6% | [3] -6.45% | [4] -3.8% | [5] 3.65% | [6] -16%

CCCc1cc(=O)oc2c3c(c4c(c12)OC(C)(C)C=C4)OC(C)[C@H](C)[C@@H]3O (some centres not stated)
inactive: [1] 14.4% | [2] 11.4% | [3] 32% | [4] 8.85% | [5] 19.8% | [6] 26.1%

C=CCc1cc2c(cc1COC(C)=O)OCO2
inactive: [1] -35.7% | [2] -17.9% | [3] -15.4% | [4] -36.5% | [5] -10.6% | [6] -28%

O=S(=O)(Nc1cccc(F)c1)c1ccc(F)cc1
inactive: [1] -12.5% | [2] -10.4% | [3] -3.6% | [4] 0.3% | [5] -9.95% | [6] 11.6%

CCCCCCCC/C=C\CCCCCCCC(=O)O
inactive: [1] 10.1% | [2] -23.1% | [3] -2.2% | [4] -22.9% | [5] -27.1% | [6] -15.7%

CCOC(=O)c1ccc(N=NC2Sc3nc4ccccc4n3C2=O)cc1 (configuration not stated)
inactive: [1] -23.6% | [2] -2.4% | [3] -2.65% | [4] -51.4% | [5] 21.8% | [6] -6.3%

CC1=CC(C)(C)NC(=S)N1c1cccc2c(S(=O)(=O)O)cccc12
inactive: [1] 5.05% | [2] -20.8% | [3] -11.2% | [4] -32.3% | [5] 4.55% | [6] 6.3%

Cc1nc2c(-c3ccccc3)[nH]c(C)c2c(=O)o1
inactive: [1] -17.2% | [2] -40.1% | [3] -31.9% | [4] -8.8% | [5] -18.5% | [6] -24.4%

CC1Cn2c(nnc2-c2ccccc2O)S1 (configuration not stated)
inactive: [1] -14.1% | [2] 0.6% | [3] -3.25% | [4] -2.95% | [5] -15.3% | [6] -12.6%

CCCCNc1ccc2c(C)cc(=O)oc2c1
inactive: [1] -22.9% | [2] -30.6% | [3] -16.9% | [4] 0.7% | [5] -21.4% | [6] -17.4%

COc1ccc(N)c(OC)c1
inactive: [1] -30.6% | [2] -37% | [3] -90% | [4] 12.9% | [5] -39.6% | [6] -34%

Cc1cc(C)cc([N+](=O)[O-])c1
inactive: [1] 8.5% | [2] -19% | [3] 1.3% | [4] 20.1% | [5] 4.65% | [6] -26.3%

CCC[CH2][Sn]1([CH2]CCC)[O]C2C(CO)OC(n3c(Br)c(C(N)=O)c4c(N)ncnc43)C2[O]1 (configuration not stated)
active: [1] 98.3% | [2] 98.4% | [3] 98.7% | [4] 97.5% | [5] 97.5% | [6] 98.5%

Nc1ccccc1NC(=O)C(F)(F)F
inactive: [1] -2.45% | [2] -5.4% | [3] 3.3% | [4] -8.4% | [5] -8.75% | [6] 1.15%

CN1C=CCC(C=O)C1 (configuration not stated)
inactive: [1] -13.5% | [2] -4.5% | [3] 0.05% | [4] -3.7% | [5] 1.65% | [6] -7.2%

CSc1ccc2c(c1)Cc1cc(N)ccc1-2
inactive: [1] 3.9% | [2] 10.6% | [3] 12.1% | [4] 3.4% | [5] -26.7% | [6] 10.8%

N#CCCN1CCCC1=O
inactive: [1] -11.8% | [2] -7.55% | [3] -12.5% | [4] -22.4% | [5] 6% | [6] 6.15%

COC(=O)C(C)CC(=O)c1ccc2ccc3cccc4ccc1c2c34 (configuration not stated)
inactive: [1] -16.9% | [2] -18.4% | [3] -2.05% | [4] -35.4% | [5] 19.4% | [6] -4.2%
